# Screens as filed in PubChem.
# This is a sample that favours compounds with a hit; in the whole collection about 3.2% have one here.
# PNC assembly inh: inhibitors of perinucleolar compartment assembly. PC3M PTB-GFP, PNC prevalence imaging, 16 h; hits give low values. activity change (PNC), negative = inhibition, % at 10 µM. actives 3.1% (n = 140,000). AID 2417;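 active = readout at or below -70, meaning at least 70% loss of cells showing the perinucleolar compartment, a nuclear body marking cancer cells; inconclusive = readout between -30 and a set limit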;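 also: plate controls were DMSO wells for no effect and camptothecin positive control wells for full effect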
#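 PC3M cells stably expressing PTB-GFP, 750–1000 cells/well, treated 16 h at 37 °C with compound (23 nl of library stock), in duplicate. After paraformaldehyde fixation and Hoechst stain, imaged at 20x; PNC prevalence scored by image analysis.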
# 15-hLO-2 inh: 15-hLO-2 (ALOX15B) enzyme inhibition | O15296 | purified 15hLO-2, xylenol orange hydroperoxide absorbance | Potency, µM (series often up to 57.1 µM), without a hit: at the highest dose activity change, negative = inhibition, actives largely listed as inhibitors | actives 0.56% (n = 110,000) | AID 881; also: potency is read from the fitted curve at half-maximal effect; nearly all actives have a fitted effect of over 60% in size
#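 Enzyme 50 nM, AA 45 uM, 25 mM Hepes pH 7.5 + 0.01% Triton X-100; cpd preinc 15 min RT, rxn 90 min RT; stop/detect with 200 uM XO + 300 uM Fe(II) in 50 mM H2SO4, 30 min; A573/A405.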
# ALOX12 inhib: blocks human 12-lipoxygenase activity. actives 0.12% (n = 150,000). AID 1452. Potency, µM (doses to about 57.1 µM), inactives show at the top dose activity change, negative = inhibition, most hits filed as inhibitors. purified 12-hLO, xylenol orange hydroperoxide absorbance; also: potency is read from the fitted curve at half-maximal effect; nearly all actives have a fitted effect of over 55% in size
# Target sequence (P18054 whole entry, looked up): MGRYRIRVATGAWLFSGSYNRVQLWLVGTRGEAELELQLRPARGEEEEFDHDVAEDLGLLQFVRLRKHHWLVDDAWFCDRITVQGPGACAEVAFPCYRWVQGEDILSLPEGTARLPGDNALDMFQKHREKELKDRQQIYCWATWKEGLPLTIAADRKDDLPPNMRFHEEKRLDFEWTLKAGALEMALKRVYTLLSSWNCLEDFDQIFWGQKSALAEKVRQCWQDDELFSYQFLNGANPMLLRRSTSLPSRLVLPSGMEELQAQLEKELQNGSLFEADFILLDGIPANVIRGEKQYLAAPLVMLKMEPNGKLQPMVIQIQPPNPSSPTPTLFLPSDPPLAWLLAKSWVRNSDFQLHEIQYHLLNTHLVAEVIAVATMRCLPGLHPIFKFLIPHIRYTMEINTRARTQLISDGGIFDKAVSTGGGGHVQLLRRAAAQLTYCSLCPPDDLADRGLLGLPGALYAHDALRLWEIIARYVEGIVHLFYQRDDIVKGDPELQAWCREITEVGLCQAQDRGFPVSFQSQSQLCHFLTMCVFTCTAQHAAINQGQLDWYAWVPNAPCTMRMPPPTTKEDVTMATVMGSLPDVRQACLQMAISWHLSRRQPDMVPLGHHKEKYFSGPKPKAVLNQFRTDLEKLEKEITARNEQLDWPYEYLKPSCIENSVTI
#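 150 nM 12hLO, 25 mM Hepes pH 7.0 + 0.01% Triton X-100; cpd preinc 15 min RT; 40 uM arachidonic acid, 30 min RT; Fe-XO 30 min; A573/A405 ratio as read-out.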
# Active calls of the source: *; ? = inconclusive; . = no result shown; ! = not confirmed by another sample; [ ] = another dose, or the depositor's remark. Unless noted, calls follow the shape of the dose curve; as a rule, active = well fitted curve in the direction sought with a large enough effect; inconclusive = small, poorly fitted or top-dose-only effect, or another doubt; inactive = no such curve, though single readings can be large; an effect the other way counts as inactive or inconclusive. Unless noted, % is scaled to controls: 0 for no effect and ±100 for the full control effect.
SMILES,PNC assembly inh,15-hLO-2 inh,ALOX12 inhib
COc1ccccc1C(=O)Nc1cccc(N(C)S(C)(=O)=O)c1,-100*,.,0%
Cc1nc(NC2CCCCC2)c2nc(-c3ccccc3)n(C(C)CN(C)C)c2n1 (stereo unspecified),.,56%,-3%
CCNC(=O)C1CN(S(=O)(=O)c2ccccc2)CCN1S(=O)(=O)c1ccccc1 (stereo unspecified),5,6%,-1%
CCOC(=O)c1cc2occc2n1CC(=O)N1CCCc2ccccc21,-84*,-20%,-17%
O=c1c(-c2ccc(F)cc2)nc2cnc(Oc3ccccc3)nc2n1C[C@H]1CCCO1,.,-5%,-4%
O=C(NC(=S)Nc1ccc(S(=O)(=O)N2CCCC2)cc1)c1cccs1,13,.,?
Cc1nc(SCC(=O)Nc2cc(Cl)ccc2[N+](=O)[O-])nc(C)c1C,38,.,-5%
CCc1c(C)nc2ncnn2c1N1CCCC(C(=O)Nc2cc(F)ccc2C)C1 (stereo unspecified),?,-11%,3%
N=c1c(C(=O)NC2CCCC2)cc2c(=O)n3ccccc3nc2n1C1CCCC1,92,-16%,32µM*
Cc1ccc(S(=O)(=O)NNc2nc3ccccc3nc2C(F)(F)F)cc1,-7,7.9µM*,?
O=C(CCc1ccccc1)Nc1ccc2c(c1)OCCO2,-15,-10%,-3%
O=C(COc1ccc(C(=O)c2ccccc2)cc1)NCc1ccc(F)cc1,-81*,.,-1%
Cc1ccc(CNC(=O)Cc2ccc(-n3cccc3)cc2)cc1,-22,.,2%
Cn1cccc1C(=O)N1CCC2(CCCN(c3cccc(-c4ccccc4)c3)C2)CC1,.,13%,-11%
Cc1ccc(S(=O)(=O)N=S(CC2CC2(Cl)Cl)CC2CC2(Cl)Cl)cc1 (stereo unspecified),-29,-1%,-4%
CCNC(=O)[C@H]1O[C@H](n2cnc3c(N)nc(NCCc4ccc(CCC(=O)O)cc4)nc32)[C@@H](O)[C@@H]1O,.,9%,-1%
Cc1cc2oc(=O)cc(-c3ccccc3)c2c(C)c1-c1ccoc1,.,-21%[0.0915 µM],-1%[0.00818 µM]
CC(=O)C1=C(O)CC(c2ccccc2)CC1=NCCc1c(C)[nH]c2ccccc12 (stereo unspecified),26,.,-8%
Cc1cc(/C=C2\SC(=Nc3ccc(F)cc3)NC2=O)c(C)n1-c1ccc(S(N)(=O)=O)cc1,-99*,?,-30%
O=C1c2ccccc2NC2(CCCC2)N1O,-108*,-5%,-6%
Cc1cc(C)n(-c2nc3sc4c(c3c3nnc(SCC(N)=O)n23)CC(C)(C)OC4)n1,-100*,.,2%
CCOC(=O)c1c(C)c(C(=O)NC(C)COC)c(C)n1CC (stereo unspecified),-102*,-2%,3%
Nc1cc(=O)[nH]c(=S)n1-c1ccccc1,10,2%,-9%
CCCN=C(C)C1=C(O)c2ccccc2C1=O,87,.,0%
CC(=O)Oc1cc(-c2coc3cc(OC(C)=O)c(OC(C)=O)c(OC(C)=O)c3c2=O)cc(OC(C)=O)c1OC(C)=O,.,36%,3%
SMILES,PNC assembly inh,15-hLO-2 inh,ALOX12 inhib
COc1ccc(C(=O)NC(=S)Nc2ccc3c4c(cccc24)CC3)cc1OC,?,.,2%
COc1ccc(O[C@H]2C=C[C@@H](c3ccccc3)O[C@@H]2CO/N=C(\C)CCN2CCCCc3nc(C)c(C)cc32)cc1,-23,.,-2%
O=C(NCN1C(=O)C2C3C=CC(C3)C2C1=O)Nc1cccnc1 (stereo unspecified),3,5%,2%
NCC1O[C@@H](O[C@H]2C(O)C(O[C@@H]3C(O[C@H]4OC(CO)C(O)C(O)C4N)C(N)CC(N)[C@H]3O)O[C@@H]2CO)C(N)C(O)C1O (stereo partly specified),.,4%,1%
CCOC(=O)C1=C(CC)OC(N)=C(C#N)C1c1cccs1 (stereo unspecified),-7,-9%,-28%
CCOc1ccccc1NC(=O)COC(=O)CNS(=O)(=O)c1ccc(C)cc1,-116*,.,0%
CCN(CC)c1ccc2cc(-c3nnc(-c4ccncc4)o3)c(=O)oc2c1,-119*,9%[2.29 µM],5%
Cc1ccccc1Cn1nc(C)c(NC(=O)/C=C/c2cnn(C)c2)c1C,-114*,.,-1%
Cc1ccc(NC(=O)Cc2noc3ccccc23)cc1,-99*,.,-7%
Cc1nc(NC(=S)NC(=O)c2ccccc2)sc1C(=O)N(C)C,16,-3%,-4%
Cc1ccccc1-c1nnc2s/c(=C\c3ccc(N(C)C)cc3)c(=O)n12,-17,-3%,-5%
CC(C)C(=O)NC(=S)Nc1sc2c(c1C(N)=O)CCCC2,-109*,.,1%
CN(C)/C=C1/C=C(c2ccccc2)OC1=O,37,-21%,-17%
CCNc1cccc2c1C(=O)N(C)C2=O,-1,-6%,3%
CCOC(=O)C(C(=O)Nc1ccccn1)C1CCCCC1 (stereo unspecified),-6,7%,4%
COc1ccc(-c2cc(-c3ccc(C)cc3)nc(SCc3nnc(-c4ccccc4)o3)c2C#N)cc1OC,9,.,3%
CC(=O)OCC(=O)c1ccc2ccn(C(C)=O)c2c1,-100*,.,4%
O=C(CSc1nnc(-c2ccc(Cl)cc2)n1Cc1ccco1)Nc1ccc2c(c1)OCCO2,8,-23%,?
CCOc1ccc(NC(=O)c2ccccc2OC)cc1,?,-7%,-9%
CSc1nnc(CNC(=O)C23CC4CC(CC(C4)C2)C3)n1Cc1ccccc1,-115*,.,0%
COc1cc2cc(CN(Cc3cccs3)C(=S)Nc3cccc(C)c3)c(=O)[nH]c2cc1OC,-113*,.,-1%
COc1ccc(C2=Nc3cccc4cccc(c34)N2)cc1,6,53%,11%
CCN(CC)C1=CC2=CC(=C(C#N)C#N)CCC2CC1 (stereo unspecified),-134*,.,-13%
COC(=O)CN1C(=O)S/C(=C/c2ccc(N3CCCCC3)o2)C1=O,8,13µM*,-7%
Cc1ccc(Cn2nnnc2CN2CCC(NC(=O)c3ccccc3F)CC2)cc1,-17,-3%,-7%
SMILES,PNC assembly inh,15-hLO-2 inh,ALOX12 inhib
COc1cc(OC)cc(C(=O)N[C@H](C(=O)Nc2ccccc2N2CCOCC2)C(C)C)c1,-28,2%,0%
Cc1ccccc1OCc1nc2ccccc2c(=O)n1NC(=O)c1ccco1,-100*,.,-5%
CCC(C)(C)n1nnnc1C(c1ccc2ncccc2c1)N1CCCC(C)C1 (stereo unspecified),161,.,-3%
CC1=C(C(=O)Nc2ccccc2)C(c2ccco2)C(C#N)=C(SCc2ccccc2)N1 (stereo unspecified),?,-19%,-5%
O=C(/C=C/c1cn(CC(O)CN2CCCCCC2)c2ccccc12)c1cccs1 (stereo unspecified),?,.,-2%
CSCCC(NC(=O)c1cccc([N+](=O)[O-])c1)C(=O)O (stereo unspecified),-22,.,-2%
COc1ccc(-c2cc3nc(C)cc(NCCO)n3n2)cc1,?,16%,3%
CCN(CC)c1ccc(CC(=O)NC(C)Cc2ccccc2)cc1 (stereo unspecified),-106*,.,9%
Cn1nc(-c2ccc(Cl)cc2)c2cc(C(=O)NC3CC3)sc21,-86*,4%,6%
CCOc1ccccc1NC(=O)CN(c1cc(C)cc(C)c1)S(=O)(=O)c1c(C)noc1C,31,5%,11%
CC(NC(=O)Cc1cccs1)C(c1cccs1)N1CCN(c2ccccc2F)CC1 (stereo unspecified),17,-7%,-2%
O=c1[nH]ncc2ccccc12,.,-17%,-1%
COc1cc(C2CC(=O)N3CN(c4ccccc4C)CSC3=C2C#N)cc(OC)c1OC (stereo unspecified),8,?,?
CC(=O)Nc1ccc(S(=O)(=O)NCCSCc2ccco2)cc1,21,13%,-11%
Cc1ccc(S(=O)(=O)N2C(=S)SCC2(C)C)cc1,?,1%,-17%
COc1ccc(CCNC(=O)Cc2nn(C)c(=O)c3ccccc23)cc1OC,?,-3%,0%
COc1ccccc1NC(=O)CN1CCN(Cc2ccccc2)CC1,-87*,1%,-1%
O=C(c1cccc(F)c1)N1CCC2(CCCN(c3ccccn3)C2)CC1,.,3%,1%
